This is part of a sample that, as a whole, favours compounds with a hit. Of some 83,000 tested, about 20% had one in any assay.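 Treatment: one concentration, 48 hours, 96-well format. Scoring: percent growth, with anything below 10 considered active.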 Unmarked numbers belong to inactive results. Calls of active or inactive are those of the source.

Some test systems named below: HCT-15 colon; HT29 colon; SNB-75 CNS; SNB-19 CNS; U251 CNS; PC-3 prostate; SK-MEL-5 melanoma; UACC-62 melanoma; LOX IMVI melanoma; SK-MEL-28 melanoma; SK-MEL-2 melanoma; EKVX NSCLC; SN12C renal; UO-31 renal; TK-10 renal; ACHN renal; CAKI-1 renal; A498 renal; CCRF-CEM leukemia; MOLT-4 leukemia.
What all share (experiment): NCI-60 one-dose screen, 48 h (100 = growth as untreated, 0 = no growth, -100 = all killed)
Holding throughout (conditions): 10 µM unless noted

Consider `N=C1/C(=C2\NC3C=CC=CC3S2)C(c2ccc(Cl)cc2)C2C(=O)N(c3ccccc3)C(=S)N12` (stereo not given), for which the growth in the test on HCT-15 colon was 110%; in the test with HT29 colon, 107%; in the test with SNB-75 CNS, 106%; with SNB-19 CNS it was 96.6%; with U251 CNS, 101%; with PC-3 prostate, 94.3%. Moreover, the growth in the test on SK-MEL-5 melanoma was 99.4%; with UACC-62 melanoma it was 94.1%; with LOX IMVI melanoma, 98.2%; in the test on SK-MEL-28 melanoma it was 103%; with SK-MEL-2 melanoma it was 107%; in the test on EKVX NSCLC it was 104%. The growth in the test with SN12C renal was 99.7%; with UO-31 renal, 81.6%; in the test on TK-10 renal it was 123%; in the test on ACHN renal, 103%; with CAKI-1 renal, 99.6%; in the test with A498 renal it was 116%. The growth in the test on CCRF-CEM leukemia was 101%; with MOLT-4 leukemia, 88.3%.

Take `CC1=C2[C@@H](CC1)[C@]1(C)O[C@@](C(C)C)(C[C@H]1OC(=O)CO)[C@H]2OC(=O)C1CC1c1ccccc1` (stereo not given in full): the growth is 96.8% with HCT-15 colon; 75% with HT29 colon; 102% in the test on SNB-75 CNS; 88.5% in the test on SNB-19 CNS; 79.6% in the test on U251 CNS; 62.6% with PC-3 prostate. The growth with SK-MEL-5 melanoma was 95%; in the test with UACC-62 melanoma, 53.3%; in the test with LOX IMVI melanoma, 77%; in the test with SK-MEL-28 melanoma, 114%; with SK-MEL-2 melanoma it was 75.8%; in the test on EKVX NSCLC, 93.8%. Further, the growth was 61.5% in the test with SN12C renal; 54.2% with UO-31 renal; 88% in the test on TK-10 renal; 43.1% with ACHN renal; 74.1% in the test on CAKI-1 renal; -20% (active) with A498 renal. Moreover, the growth in the test with CCRF-CEM leukemia is 96.1%; with MOLT-4 leukemia, 75.6%.

Turning to `O=C1N=c2ccccc2=C1c1sc(=S)n(C2CC(=O)N(c3ccc(Cl)cc3)C2=O)c1O` (stereo not given), the growth in the test on HCT-15 colon is 93.7%; in the test on HT29 colon it was 114%; in the test on SNB-75 CNS, 86.1%; in the test on SNB-19 CNS, 102%; with U251 CNS it was 104%; with PC-3 prostate it was 86.6%. Moreover, the growth in the test on SK-MEL-5 melanoma was 102%; in the test with UACC-62 melanoma it was 95.9%; in the test on LOX IMVI melanoma, 89.5%; with SK-MEL-28 melanoma it was 109%; in the test on SK-MEL-2 melanoma it was 102%; in the test with EKVX NSCLC it was 101%. For the same compound, the growth in the test with SN12C renal is 94.9%; in the test on UO-31 renal it was 68.5%; in the test on TK-10 renal, 129%; in the test on ACHN renal it was 93.9%; in the test with CAKI-1 renal, 87.6%; with A498 renal it was 114%. The growth in the test with CCRF-CEM leukemia is 83.8%; in the test with MOLT-4 leukemia, 97.7%.

Take `COc1c(F)cc(-n2c(C(=O)N3CC(F)C3)cc3cccnc32)cc1F`: the growth was 98.6% in the test with HCT-15 colon; 104% in the test on HT29 colon; 82.2% in the test on SNB-75 CNS; 94.2% in the test with SNB-19 CNS; 97.7% in the test with U251 CNS; 95.3% with PC-3 prostate. In addition, the growth in the test on SK-MEL-5 melanoma is 99%; in the test with UACC-62 melanoma, 101%; with LOX IMVI melanoma, 84.2%; in the test with SK-MEL-28 melanoma it was 122%; in the test on SK-MEL-2 melanoma, 108%; in the test with EKVX NSCLC, 103%. Further, the growth with SN12C renal was 97.6%; in the test with UO-31 renal, 74.2%; in the test on TK-10 renal, 99%; in the test on ACHN renal it was 93.2%; in the test on CAKI-1 renal it was 86.3%; in the test with A498 renal it was 107%. For the same compound, the growth is 99.1% in the test on CCRF-CEM leukemia and 97.8% in the test with MOLT-4 leukemia.

For the compound `N#Cc1ccccc1-c1ccc(Cn2c(-c3cscn3)nc3c(Cl)cccc32)cc1`, the growth with HCT-15 colon is 77.9%; with HT29 colon it was 71%; in the test on SNB-75 CNS, 78%; in the test on SNB-19 CNS, 88.5%; in the test with U251 CNS, 79.1%; with PC-3 prostate it was 54.4%. Moreover, the growth with SK-MEL-5 melanoma was 55.3%; in the test on UACC-62 melanoma, 75%; in the test on LOX IMVI melanoma it was 65.7%; with SK-MEL-28 melanoma, 105%; in the test with SK-MEL-2 melanoma, 75.9%; in the test with EKVX NSCLC, 76.9%. The growth with SN12C renal was 91.2%; in the test on UO-31 renal, 46%; with TK-10 renal, 81.4%; in the test on ACHN renal, 80.8%; in the test with CAKI-1 renal, 70.9%; in the test on A498 renal, 74.8%. In addition, the growth is 65.8% with CCRF-CEM leukemia and 48.2% in the test on MOLT-4 leukemia.

Turning to `O=C1/C(=C/c2ccccc2)CN(C(=O)C(Cl)Cl)C/C1=C\c1ccccc1`, the growth is -24.2% (active) in the test with HCT-15 colon; 5.46% (active) in the test with HT29 colon; 43.9% in the test with SNB-75 CNS; -35.8% (active) in the test with SNB-19 CNS; -63.8% (active) in the test on U251 CNS; -32.8% (active) in the test on PC-3 prostate. Also, the growth in the test with SK-MEL-5 melanoma is -32.3% (active); with UACC-62 melanoma it was -66.4% (active); with LOX IMVI melanoma, -88.4% (active); with SK-MEL-28 melanoma it was -25.7% (active); in the test with SK-MEL-2 melanoma it was 38.4%; with EKVX NSCLC it was 12.2%. For the same compound, the growth in the test on SN12C renal was -40.7% (active); in the test with UO-31 renal, -52.8% (active); in the test on TK-10 renal, 59.5%; with ACHN renal, -74.6% (active); in the test on CAKI-1 renal, 4.64% (active); with A498 renal, 4.17% (active). Moreover, the growth is 8.2% (active) in the test on CCRF-CEM leukemia and 4.99% (active) with MOLT-4 leukemia.

For the compound `COc1ccc(/C=C/C(=O)c2cc3c(N)c(C(=O)Nc4ccccc4)sc3nc2C)cc1`, the growth was 5.97% (active) in the test on HCT-15 colon; -3.68% (active) with HT29 colon; 11.9% in the test with SNB-75 CNS; 1.78% (active) in the test with SNB-19 CNS; 1.52% (active) in the test with U251 CNS; 17.1% with PC-3 prostate. Moreover, the growth is 4.63% (active) in the test on SK-MEL-5 melanoma; 22.9% with UACC-62 melanoma; 2.65% (active) in the test on LOX IMVI melanoma; 52% with SK-MEL-28 melanoma; 53.1% with SK-MEL-2 melanoma; 47% with EKVX NSCLC. The growth is 12.5% with SN12C renal; 35.2% in the test on UO-31 renal; 36.9% with TK-10 renal; 31.4% in the test with ACHN renal; 23.1% in the test on CAKI-1 renal; 18.6% in the test with A498 renal. For the same compound, the figures for the growth with CCRF-CEM leukemia and with MOLT-4 leukemia were 16.3% and 30.9%, respectively.

The values are drawn from PubChem BioAssay (NCI).
